Source: PubChem BioAssay
p53 reactivator: re-activators of mutant p53; H1299 p53-A138V BP100-luciferase reporter, luminescence, 24 h; Potency, µM (top dose mostly 92.2 µM), for inactives: top-dose activity change, positive = activation, actives largely listed as activators; 320,000 compounds, 0.063% hits; AID 504706; note: % of control where 0% means no effect; nearly all actives have a fitted effect of over 45% in size
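H1299 (p53-null), stable ts p53-A138V + BP100-Luc; 1000 cells/well, Opti-MEM/10% FBS; cpd 4 pt, 1:5; 24 h, 37 deg C, 5% CO2; detection reagent 10 min RT; luminescence.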
MCF10A rerep: induces DNA re-replication in MCF 10a normal breast cells | Potency, µM (series often up to 46.1 µM), for inactives: at the top dose activity, positive = re-replication, actives largely listed as activators | 350,000 compounds, 2.9% hits | MCF 10A DNA re-replication, Hoechst nuclear intensity, 48 h | AID 624296; note: % of control where 0% means no effect; nearly all actives have a fitted effect of over 50% in size
A-T KAP1 phos: candidate therapy for ataxia-telangiectasia; F2112 A-T fibroblasts, KAP-1 phosphorylation AlphaLISA; neocarzinostatin DNA damage 30 min before lysis; Potency, µM (top dose mostly 57.5 µM), for inactives: at the top dose activation, actives largely listed as activators; 320,000 compounds, 0.19% hits; AID 485349; note: % of control where 0% means no effect; nearly all actives have a fitted effect of over 45% in size
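hTERT-immortalized A-T patient fibroblasts (F2112), 500 cells/well in OPTI-MEM, 1% FBS, got compounds for 60 min, then NCS for 30 min at 37C. Lysates were then assayed for phospho-KAP-1 by AlphaLISA (anti-pKAP1 donor, anti-KAP1 acceptor beads), 6 hr at 25C.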
ELG1 genotox: genotoxicity induction in ELG1-luciferase HEK293T cells; HEK293T ELG1-luciferase reporter, luminescence, 16 h; Potency, µM (top dose mostly 46 µM), inactives show top-dose activity change, positive = activation, usual class: activators; 330,000 compounds, 1.3% hits; note: % of control where 0% means no effect; nearly all actives have a fitted effect of over 60% in size
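Luminescence read-out: rising ELG1-luciferase signal, reflecting elevated ELG1 protein under genetic stress, flags genotoxic compounds. Cells were treated for 16 hr at 37 °C before ONE-Glo detection.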
SW480 rereplic: induces DNA re-replication in SW480 colon adenocarcinoma cells | SW480 DNA re-replication, Hoechst DNA content imaging, 48 h | Potency, µM (titrated, usually from 46.1 µM), for the others: at the top dose re-replication activation, most hits filed as activators | 340,000 compounds, 1.8% hits | AID 624297; note: % of control where 0% means no effect; nearly all actives have a fitted effect of over 55% in size
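Cells (250 per well) received 23 nL compound or DMSO by pin tool and were kept 48 hr at 37 C, 5% CO2. Nuclei were then stained with Hoechst for 40 min and scanned for DNA content.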
ELG1 repair inh: blocks ELG1-dependent DNA repair in HEK293T cells; HEK293T ELG1-luciferase reporter, luminescence, 16 h; DNA damage induced by 5-fluorouridine; Potency, µM (doses to about 46.1 µM), for the others: at the top dose activity change, negative = inhibition, most hits filed as inhibitors; 330,000 compounds, 2.3% hits; AID 504467; note: % is set by controls: 0 for no effect and ±100 for the full control effect; nearly all actives have a fitted effect of over 55% in size
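Luminescence from the luciferase reporter, measured 30 min after ONE-Glo reagent at room temperature, was the read-out. Beforehand, 2,000 cells per well were exposed for 16 hr at 37 °C to 5-fluorouridine together with compound or vehicle.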
Active calls of the source: *; ? = inconclusive; . = not tested or not shown; [ ] = dose if it differs, or a comment. Most compounds without a hit are left out; they make up all but 7.1% or so of the library. Calls come from the whole dose curve; as a rule, active = well fitted curve in the direction sought with a large enough effect; inconclusive = small, poorly fitted or top-dose-only effect, or another doubt; inactive = no such curve, though single readings can be large; an effect the other way counts as inactive or inconclusive. Potency is the fitted concentration of half-maximal effect.

SMILES	p53 reactivator	MCF10A rerep	A-T KAP1 phos	ELG1 genotox	SW480 rereplic	ELG1 repair inh
CCOc1ccccc1CNC(=O)c1cc2oc3ccccc3c2n1CC	1%	18µM*	2%	-1%	4%	?
Cc1ccc2nc(-c3ccc(S(=O)(=O)N4CCOCC4)cc3)cn2c1	26%	.	-1%	23µM*	.	?
COc1ccc(-c2cccc3c2NC(=O)C3=O)cc1OC	14%	20%	-2%	5%	17%	25%
COc1ccc(N2CCN(Cc3csc(C)c3-c3ccc(C)cc3)CC2)cc1	-1%	21%	-6%	-1%	7%	-21%
Cc1ccc(S(=O)(=O)NC(=O)COc2ccccc2C)c(C)c1	-10%	?	3%	3%	-1%	10%
Cc1cc(C)cc(C(=O)O/N=C(\N)c2ccc(Br)cc2)c1	2%	8%	9%	1%	8%	21%
COCCNC(=O)/C(C#N)=C/c1c(N2CCCCCC2)nc2c(C)cccn2c1=O	-9%	-2%	3%	-8%	?	-9%
Nc1c(C(=O)NCc2ccco2)c2nc3ccccc3nc2n1CCc1ccccc1F	?	2.6µM*	14%	-12%	5.8µM*	-29%
Cc1cc(C)cc(OCC(O)CN2CCN(Cc3ccc4c(c3)OCO4)CC2)c1 (configuration not stated)	16%	16µM*	2%	-3%	9%	?
COc1ccccc1N(CC(=O)NCC1CCCO1)C(=O)CNS(=O)(=O)c1ccc(C)cc1 (configuration not stated)	2%	2%	-2%	1%	-9%	-4%
COc1ccc(N2CCN(C(=O)CSc3nc4c(c(=O)n(C)c(=O)n4C)n3C(C)C)CC2)cc1	1%	?	7%	-5%	15%	21µM*
CCOC(=O)CCNC(=O)N1CCCC(N(C)CCc2ccccc2)C1 (configuration not stated)	.	6%	3%	3%	-58%	7%
c1ccc(CCc2ccccc2-c2nc(-c3cccnc3)no2)cc1	0%	?	40µM*	-14%	?	?
NC(=O)c1c(NC(=O)c2ccccc2)sc2c1CCC2	.	-4%	20%	5.8µM*	?	?
Cc1ccc(OCCSc2ncnc3nc[nH]c23)cc1	?	20%	9%	9.2µM*	1%[9.22 µM]	?
CCOC(=O)c1c(CSc2nc(C)cc(C)c2C#N)n(C)c2cc(Br)c(OC(C)=O)cc12	-2%	5%	0%	10%	1%	?
Cn1c(SCC(=O)NCC2CCCO2)ncc(C(=O)Nc2ccc(Cl)cc2)c1=O (configuration not stated)	?	18µM*	14%	1%	4.6µM*	?
CCOc1ccccc1NC(=O)c1cccc2ccccc12	1%	?	4%	-4%	?	-11%
Cc1ccc(F)c([C@H]2[C@@H]3C=CCC[C@@]3(C)C(=O)N2Cc2ccccc2)c1	0%	23µM*	3%	-5%	-4%	9%
Fc1ccc(-c2cn3cc(C(F)(F)F)cc(Cl)c3n2)cc1	27%	?	5%	?	?	?
O=C(NNc1nc(-c2ccc(Br)cc2)cs1)c1ccco1	22%	2.6µM*	-14%	?	?	?
COc1ccccc1-n1cc([C@@H]2C[C@H]3CN(c4ccccc4)C(=O)[C@]34CCCN24)cn1	2%	2.6µM*	8%	-1%	8.2µM*	2%
CNc1ccc(C(=O)c2ccccc2C(=O)O)cc1[N+](=O)[O-]	2%	-4%	-1%	1%	1%	7%
COc1ccc(NC(=O)C2CCCC2)cc1S(=O)(=O)N1CCOCC1	1%	0%	0%	-2%	-4%	-1%
